This is one part of a sample in which hits are shown more often than they occur.
PostGolgi yeast = growth inhibition of a yeast mutant, post-Golgi transport screen. post-Golgi transport phenotypic cell assay. inhibition, % at 10 µM. hit rate 0.9% among 98,000. AID 739;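 also: yeast cells grown in 1536-well plates; yeast grown about 18 h at 30C before absorbance read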
GALR2 blocker = antagonists of human galanin receptor 2 (GALR2) | O43603 | GALR2-expressing cells, antagonist mode | inhibition, % at 4 µM | hit rate 0.39% among 140,000; in the data active = inhibition above about 27%;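 also: cells stimulated with galanin 1-16 at roughly its EC80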
Target sequence (O43603 whole entry, looked up): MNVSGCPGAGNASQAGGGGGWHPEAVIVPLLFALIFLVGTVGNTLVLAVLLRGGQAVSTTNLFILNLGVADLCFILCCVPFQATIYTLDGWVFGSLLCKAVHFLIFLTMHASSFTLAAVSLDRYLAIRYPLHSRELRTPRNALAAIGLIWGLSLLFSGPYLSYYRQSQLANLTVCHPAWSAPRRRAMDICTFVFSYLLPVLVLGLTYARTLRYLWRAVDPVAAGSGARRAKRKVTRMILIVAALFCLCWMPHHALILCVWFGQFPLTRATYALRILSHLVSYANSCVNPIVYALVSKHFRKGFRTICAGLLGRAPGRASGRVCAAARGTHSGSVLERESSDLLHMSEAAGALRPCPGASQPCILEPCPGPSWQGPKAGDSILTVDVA
GALR2 agonist = agonists of human galanin receptor 2 (GALR2). activation, % (no concentration beside the values). O43603. hit rate 0.48% among 140,000. GALR2-expressing cells, agonist activation read-out; in the data active = activation above about 5%, passing the limit was not always enough
S1P2 blocker = blocks the human S1P2 receptor; O95136; cell-based S1P2 antagonist assay, inhibition at 5 uM; inhibition, % at 5 µM; hit rate 0.21% among 97,000; in the data active = inhibition above about 45%;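 also: CRE beta-lactamase reporter cells expressing human S1P2 stimulated with S1P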
PostGolgi ctrl = inhibits growth of the yeast control strain; hit rate 5% among 98,000; efflux-deficient yeast background strain, growth absorbance A615, 16 h; inhibition, % at 10 µM
S1P2 agonist = activates the human S1P2 receptor; S1P2-expressing cell line, agonist reporter read-out; activation, % at 4.5 µM; hit rate 0.46% among 97,000; AID 729; in the data active = activation above about 16%
Of the large screens only hits and unclear results are named; the others gave an inactive call. Rule as the data show it, unless noted: active = inhibition above about 30%; inactive = the rest.

Cc1ccc(S(=O)(=O)N=S(CC2CC2(Cl)Cl)CC2CC2(Cl)Cl)cc1 (configuration not stated)	none
CCn1c(CSc2nc3ccccc3s2)nnc1SCC(=O)c1ccc(Cl)cc1	PostGolgi ctrl 43
CCOC(=O)Cn1nnc2c(sc3nc4c(c(-c5ccccc5)c32)CCC4)c1=O	PostGolgi ctrl 32
Cc1ccc(SC/C(O)=C(\C#N)c2nc3ccccc3n2C)cc1	PostGolgi ctrl 37.1
Cc1cc(N2CCN(c3ccccc3)CC2)nc(NCc2ccccc2)n1	PostGolgi ctrl 47
COc1ccc(CCn2c(N)c(C(=O)NCc3ccco3)c3nc4ccccc4nc32)cc1	none (no result: PostGolgi yeast, S1P2 blocker, PostGolgi ctrl, S1P2 agonist)
COC(=O)/C=C1/S/C(=N/N=C/c2ccc(N(C)C)cc2)NC1=O	none (no result: PostGolgi yeast, S1P2 blocker, PostGolgi ctrl, S1P2 agonist)
Cc1cc(NC(=O)Cn2nnc3sc4c(c3c2=O)CCC(C(C)(C)C)C4)no1 (configuration not stated)	PostGolgi ctrl 31
Cc1ccc(S(=O)(=O)NCCC(=O)Nc2ccc(C)cc2C(=O)c2ccccc2)cc1	none (no result: PostGolgi yeast, S1P2 blocker, PostGolgi ctrl, S1P2 agonist)
Cc1ccccc1CSc1nnc(-c2cccs2)n1Cc1ccco1	none
COc1ccc2cc(C(c3nnnn3C3CCCCC3)N3CCCCCC3)c3nnnn3c2c1 (configuration not stated)	GALR2 agonist 13 (no result: PostGolgi yeast, PostGolgi ctrl)
Cc1nc2ccc(NC(=O)N3CCSCC3)cc2s1	PostGolgi ctrl 31
O=C(Nc1ccncc1)c1ccc(F)cc1	none
O=C(Nc1ccc2nc(-c3cccnc3)[nH]c2c1)C1CCCCC1	none (no result: PostGolgi yeast, PostGolgi ctrl)
CCCCNC(c1ccccc1)c1ccncc1 (configuration not stated)	none
Cc1ccc(S(=O)(=O)NC2=C(N3CCN(Cc4ccccc4)CC3)C(=O)c3ccccc3C2=O)cc1	PostGolgi ctrl 46
C=C(C)COc1ccc(-c2[nH]ncc2Oc2ccccc2OC)c(O)c1	none
Cc1ccc2nc(N3C(=O)C(O)=C(C(=O)c4cc5ccccc5o4)C3c3cccs3)sc2c1 (configuration not stated)	none
O=C1CC(N2CCC(O)(c3ccc(Br)cc3)CC2)C(=O)N1c1ccc(Cl)cc1 (configuration not stated)	none (no result: PostGolgi yeast, S1P2 blocker, PostGolgi ctrl, S1P2 agonist)
Cc1ccc2cc(C#N)c(N3CCCC3)nc2c1C	PostGolgi ctrl 47
Nc1nnc(-c2cc3ccccc3oc2=O)s1	none
COCCn1c(SCC(=O)Nc2cccc(C)c2)nnc1C(C)C	none
COc1ccc(C2CC(c3ccccc3)=NN2c2ccc(N)cc2)cc1 (configuration not stated)	none (no result: PostGolgi yeast, S1P2 blocker, PostGolgi ctrl, S1P2 agonist)
NC(=S)N/N=C/c1ccc(-c2ccc(Cl)c(Cl)c2)o1	PostGolgi yeast 67, PostGolgi ctrl 81
O=C1c2cnc3nc(SCc4ccc(Cl)cc4)nn3c2CC2c3ccccc3CCN12 (configuration not stated)	PostGolgi ctrl 35, S1P2 agonist 22
O=C(c1ccccc1Cl)N1N=C(c2ccc(Br)cc2)CC1c1nc2ccccc2[nH]1 (configuration not stated)	PostGolgi ctrl 64
CCN(CC)C(=S)Nc1ccc(Cl)c(Cl)c1	none (no result: PostGolgi yeast, S1P2 blocker, PostGolgi ctrl, S1P2 agonist)
Nc1nc(SCC(=O)NCc2ccccc2)[nH]c(=O)c1NC(=O)c1ccccc1F	none (no result: PostGolgi yeast, S1P2 blocker, PostGolgi ctrl, S1P2 agonist)
COCCCn1c(SCc2nc3ccccc3c(=O)[nH]2)nc2ccccc2c1=O	S1P2 agonist 23
O=C(NCC(=O)N(c1cccnc1)C(C(=O)NCc1ccco1)c1ccccc1)c1ccco1 (configuration not stated)	PostGolgi yeast 39
CCOC(=O)C1CCC(CN(Cc2ccccc2)S(=O)(=O)c2ccc([N+](=O)[O-])cc2)CC1 (configuration not stated)	none (no result: PostGolgi yeast, S1P2 blocker, PostGolgi ctrl, S1P2 agonist)
Cc1nnsc1C(=O)Nc1cc(Cl)ccc1Cl	none (no result: PostGolgi yeast, PostGolgi ctrl)
CC1=NNC(=O)/C1=C\c1cn(-c2ccccc2)nc1-c1ccc(Cl)cc1	PostGolgi yeast 109, PostGolgi ctrl 98
CCOC(=O)c1c(NC(=O)CSc2nc3cccnc3n2C)sc(C(C)=O)c1C	PostGolgi ctrl 37
CC(C)Sc1nnc(Cn2c(=O)sc3ccccc32)n1-c1ccccc1	PostGolgi ctrl 32 (no result: S1P2 blocker, S1P2 agonist)
CC(NC(=O)Cc1cccs1)C(c1cccs1)N1CCN(c2ccccc2)CC1 (configuration not stated)	none (no result: PostGolgi yeast, PostGolgi ctrl)
CC(/C=C1\SC(=O)N(CC(=O)Nc2cccc(O)c2)C1=O)=C\c1ccccc1	PostGolgi ctrl 30.6
